# Screens deposited in PubChem BioAssay by National Center for Advancing Translational Sciences (NCATS).
# The list is not random: actives were taken first. Their share in the collection is about 5.2%.
# Tau fibril ThT: qHTS for Inhibitors of Tau Fibril Formation, Thioflavin T Binding. recombinant tau K18 P301L, heparin-induced fibrillization, ThT fluorescence. AID 1460, 2008. 2.1% of 270,000 active. Potency, µM (doses to about 57.4 µM), without a hit: at the highest dose activity, negative = inhibition, actives largely listed as inhibitors. Microtubule-associated protein tau (Homo sapiens), P10636; also: potency is read from the fitted curve at half-maximal effect; nearly all actives have a fitted effect of over 55% in size
# Target sequence (P10636 561-689 P618L limits assumed): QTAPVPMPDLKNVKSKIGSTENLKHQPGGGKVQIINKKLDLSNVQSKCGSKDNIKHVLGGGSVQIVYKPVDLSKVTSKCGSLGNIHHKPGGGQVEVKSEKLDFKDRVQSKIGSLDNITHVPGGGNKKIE
#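 Recombinant human tau K18 fragment […] carrying P301L, 15 uM unlabeled plus 0.24 uM Alexa 594-labeled, was fibrillized with 20 uM heparin in 100 mM sodium acetate pH 7 for 6 hr at 37 C; 30 uM ThT fluorescence read after 1 hr.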
# Tau fluor cs: Counterscreen qHTS for Inhibitors of Tau Fibril Formation, Fluorescence Polarization | tau K18 P301L Alexa594 fluorescence, heparin fibrillization | Potency, µM (titrated, usually from 57.7 µM), for inactives: top-dose activity change, negative = decrease | 0.93% of 280,000 active; also: potency is read from the fitted curve at half-maximal effect; nearly all actives have a fitted effect of over 55% in size
#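 Human K18 P301L tau (15 uM unlabeled plus 0.24 uM Alexa 594-labeled, final) in 100 mM sodium acetate pH 7 was mixed with compound and 20 uM heparin and incubated 6 hr at 37 C.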
# Sfp inh: qHTS Assay for Inhibitors of Bacillus subtilis Sfp phosphopantetheinyl transferase (PPTase); Biochemical Sfp PPTase activity, qHTS; 4'-phosphopantetheinyl transferase ffp (Bacillus subtilis), Q9F4F7; 3.5% of 310,000 active; AID 1490, 2009; Potency, µM, without a hit: largest response in the series, negative = inhibition, usual class: inhibitors;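 also: the enzyme is Sfp with the accession as filed and its product quenches rhodamine fluorescence; potency is read from the fitted curve at half-maximal effect; 0% = enzyme reaction without inhibitor and -100% = no enzyme wells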
#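 Fluorescence-quenching assay with 15 nM Sfp, 5 uM rhodamine-CoA and 12.5 uM BHQ-2-labelled ybbR peptide in pH 7.6 Hepes/MgCl2 buffer. Enzyme was pre-incubated with compound for 15 min at room temperature. Rate was taken from the 30-min fluorescence change (525/598 nm).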
# Coupling enz: qHTS Assay for Inhibitors of Fructose-1,6-bisphosphate Aldolase from Giardia Lamblia: Coupling assay counterscreen; coupling enzyme system counterscreen, AmpLite Red fluorescence; activity change, negative = inhibition, % at 58.2 µM, hits read low; 0.67% of 290,000 active; AID 2472, 2010; in the data active = activity change below about -30%
#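 Counterscreen lacking aldolase: glyceraldehyde-3-phosphate coupling-enzyme reagent preincubated 10 min at RT with compound (at 57.5 uM final), then substrate/coupling system with AmpLite Red added; fluorescence read at 525/598 nm after 20 min RT.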
# Tau fibril FP: qHTS for Inhibitors of Tau Fibril Formation, Fluorescence Polarization; Microtubule-associated protein tau (Homo sapiens), P10636; K18 P301L tau heparin fibrillization, Alexa594 FP, 6 h; Potency, µM (top dose mostly 57.7 µM), for the others: at the top dose activity, negative = inhibition, most hits filed as inhibitors; AID 1468, 2008; 0.39% of 280,000 active; also: potency is read from the fitted curve at half-maximal effect; nearly all actives have a fitted effect of over 55% in size
#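 Heparin (20 uM) drove fibril formation of recombinant tau K18 P301L, 15 uM unlabeled with 0.24 uM Alexa 594 label, for 6 hr at 37 C in 100 mM sodium acetate pH 7. Fluorescence polarization (555/632 nm) read 1 hr after 30 uM ThT.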
# The depositor's hits bear a star; ? = inconclusive; / = no result given; ! = not confirmed by another sample; [ ] = another dose, or the depositor's remark. Unless noted, calls follow the shape of the dose curve; as a rule, active = well fitted curve in the direction sought with a large enough effect; inconclusive = small, poorly fitted or top-dose-only effect, or another doubt; inactive = no such curve, though single readings can be large; an effect the other way counts as inactive or inconclusive. Unless noted, % is scaled to controls: 0 for no effect and ±100 for the full control effect.
SMILES,Tau fibril ThT,Tau fluor cs,Sfp inh,Coupling enz,Tau fibril FP
CC(C)(C)c1ccc2c(c1)N(CC(=O)N1CCCC1)C(=O)CO2,/,/,14.7%,-0.2,/
COc1ccc(CN(Cc2ccc(C(=O)O)cc2)C(=S)Nc2ccccc2F)cc1OC,-1.9%,-0.1%,50.1µM*,4.5,-1.0%
COc1ccc(CN(C)CCc2ccccn2)cc1OC,-11.6%,-6.4%,50.1µM*,0.8,4.3%
N=c1ccn2c(n1)O[C@H]1[C@@H](O)[C@@H](CO)O[C@H]12,-5.3%,-6.2%,/,/,1.7%
CCCC[C@@H]1C[C@H]1C(NC(=O)c1ccco1)c1ccccc1C(F)(F)F (some centres undefined),-5.4%,-8.5%,23.0%,-2.0,3.9%
COc1ccc(N(C)S(=O)(=O)c2cccc(C(=O)NC3CCC(C)CC3)c2)cc1 (centres undefined),-15.9%,-22.8%,19.3%,0.4,-7.4%
CCOC(=O)c1ccc(S(=O)(=O)NCC(c2ccc(N(C)C)cc2)c2c[nH]c3ccccc23)cc1 (centres undefined),0.7%,-8.6%,-9.8%,4.1,-3.8%
Cc1cc(/C=N/NC(=O)c2ccncc2)c(C)n1-c1ccccc1,-16.0%,-10.8%,9.0%,-4.2,-0.8%
O=[N+]([O-])c1ccccc1CN1CCN(c2ncccn2)CC1,/,/,-13.6%,0.5,/
Cc1ccc(NC(=O)CNc2ccc(Cl)c(Cl)c2)cc1S(=O)(=O)N(C)C,-3.6%,15.8µM*[quencher],-2.5%,-0.3,-5.5%
CC(C)CCN1NC2(CCCC(C)C2)NC1=S (centres undefined),-9.7%,-9.6%,70.8µM*,0.7,0.1%
COC(=O)CCCC1=CC2=CC(=O)C(C)(OC(=O)c3cccs3)C(=O)C2=CN1CCc1c[nH]c2ccccc12 (centres undefined),?,-10.3%[11.6 µM],0.3%,-36.1*!,5.3%[11.6 µM]
CCC1=NN2C(=N)/C(=C\c3cccn3-c3c(C)cccc3C)C(=O)N=C2S1,-15.9%,-6.6%,56.2µM*,10.4,11.8%
CN1CCc2c(sc3nc(NN)n(-c4ccc(Cl)cc4)c(=O)c23)C1,/,/,-17.5%,-1.6,/
COc1ccc(NN=Nc2nc3c([nH]2)c(=O)n(C)c(=O)n3C)cc1,25.1µM*,?,15.8µM*,6.6,?
COC(=O)C1=C[C@@H](C(=O)OC)C2C3=C(C(=O)[C@]2(C)NC(=O)c2ccccc2)[C@H](C)n2c(=O)n(C)c(=O)n2[C@@H]3C1 (some centres undefined),/,/,11.1%,4.6,/
CCN(CC)C1=N/C(=C\c2ccco2)C(=O)N1c1ccccc1,?,-8.4%,?,0.5,-7.7%
Cc1cc(C)c2c(CC(=O)Nc3cc(C(F)(F)F)ccc3Cl)coc2c1,13.4%,-5.9%,/,/,-12.7%
Cc1ccc(-n2ncc(Br)c(Br)c2=O)cc1,15.8µM*,-18.8%,3.7%,-0.7,?
Cc1cccc(C(=O)Nc2cccc(OC(=O)c3cccc(C)c3)c2)c1,-11.5%,?,13.9%,2.0,?
O=C(O)c1cc([N+](=O)[O-])ccc1NCCCc1ccccc1,3.55µM*,-8.2%,-3.4%,-6.2,2.1%
CN(C)CCCNc1cc(N2CCN(C3CCCCC3)CC2)c2noc3c2c1C(=O)c1ccccc1-3,3.55µM*,?,/,/,?
Cc1ccc(Cn2c(=O)c3cccnc3n(CC(=O)Nc3cccc(C(F)(F)F)c3)c2=O)cc1,13.4%,-10.2%,?,-1.6,17.8µM*!
CCCSc1cc(NCCOC(C)=O)c([N+](=O)[O-])c2nonc12,?,?,-17.1%,-38.8*,-5.6%
CCOC(=O)N1CCc2c(sc3c2C(=O)NC(c2cc(OC)c(O)c(OC)c2)N3)C1 (centres undefined),11.2µM*,-16.1%,/,/,1.0%
O=C(Nc1ccccc1Cl)c1ccccc1,-5.0%,-1.9%,8.9%,0.4,2.7%
